Marburg entry inh: blocks Marburg virus binding to or entry into cells; Potency, µM (titrated, usually from 37.8 µM), inactives show at the top dose activity change, negative = inhibition, most hits filed as inhibitors; Marburg virus pseudotyped entry inhibition, cell reporter; actives 1.8% (n = 300,000); calls by dose curve; tested in HEK293 cells; also: potency is read from the fitted curve at half-maximal effect; % is scaled to controls: 0 for no effect and ±100 for the full control effect
SARS PLpro yeast: blocks SARS-CoV papain-like protease in a yeast assay; actives 0.19% (n = 330,000); Potency, µM (top dose mostly 32.9 µM), without a hit: at the highest dose activity, positive = growth rescue, usual class: activators; S. cerevisiae expressing SARS-CoV PLpro, growth rescue; calls by dose curve; also: potency is read from the fitted curve at half-maximal effect; 0% is about no effect; nearly all actives have a fitted effect of over 55% in size
HCV inhibitor: inhibitors of hepatitis C virus infection; Huh7.5.1 HCVcc-Cre infection, luciferase reporter, 44 h; AID 651820; Potency, µM (top dose mostly 41.8 µM), for inactives: at the top dose activity change, negative = inhibition, actives largely listed as inhibitors; actives 3.4% (n = 340,000); active = well fitted inhibition curve with a large enough effect; inconclusive = small, poorly fitted or top-dose-only effect, or another doubt; inactive = no such curve, though single readings can be large or run the other way; also: potency is read from the fitted curve at half-maximal effect; % is scaled to controls: 0 for no effect and ±100 for the full control effect
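Cells (1,000/well) were plated 4 h before compound, then infected with HCVcc-Cre virus (~0.5 moi). After 44 h further culture, infection was read as luciferase luminescence following a 15 min substrate incubation at room temperature.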
HCMV antiviral: inhibitors of human cytomegalovirus | actives 4.5% (n = 410,000) | activity change, negative = inhibition, % at 57.5 µM | HFF cells, HCMV-luciferase reporter, 72 h; hits give low values; in the data active = activity change below about -60%; inconclusive = no clear call, values can overlap the other calls; inactive = above about -39%; also: % is scaled to controls: 0 for no effect and ±100 for the full control effect
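Luciferase read-out from HCMV-luciferase-infected HFFs (MOI 1 PFU/cell) 72 h post infection at 37C; compounds added after 16 h cell attachment; activity normalized between buffer-only basal and Salinomycin (10uM) inhibitor controls.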
Lassa entry inh: blocks Lassa virus binding to or entry into cells; Lassa virus pseudotype entry inhibition, cell reporter; Potency, µM (titrated, usually from 37.9 µM), inactives show top-dose activity change, negative = inhibition, hits mostly inhibitors; actives 1.2% (n = 300,000); AID 540256; calls by dose curve; tested in HEK293 cells; also: potency is read from the fitted curve at half-maximal effect; % is scaled to controls: 0 for no effect and ±100 for the full control effect; nearly all actives have a fitted effect of over 50% in size
FMDV antiviral: blocks foot and mouth disease virus. FMDV antiviral cell-based qHTS. Potency, µM (series often up to 57.9 µM), inactives show at the top dose activity change, negative = inhibition, most hits filed as inhibitors. actives 1.2% (n = 410,000). AID 1159524; calls by dose curve; tested in HEK293T cells; also: read-out not given here; potency is read from the fitted curve at half-maximal effect; % is scaled to controls: 0 for no effect and ±100 for the full control effect; nearly all actives have a fitted effect of over 45% in size
Numbers without * were called inactive; ? = inconclusive; / = no result shown; [ ] = another dose, or the depositor's remark. An excerpt weighted towards active compounds, which were near 8% of everything screened.

SMILES	Marburg entry inh	SARS PLpro yeast	HCV inhibitor	HCMV antiviral	Lassa entry inh	FMDV antiviral
C=CCSc1n[nH]c(-c2ccccc2)n1	?	-16%	0%	-89*	11%	22%
COc1cccc2c(Cl)c(CCCl)c(C)nc12	?	2%	-20%	-69*	-27%[46.1 µM]	-4%
CCOP(=O)(CCP(=O)(OCC)OCC)OCC.C[CH2][Sn]([Cl])([Cl])[CH2]C	?	/	1.6µM*	-101*	13µM*	2.8µM*
O=C1C=C(c2c(O)ccc3ccccc23)c2ccccc2C1=O	?	/	?	-97*	6.3µM*	22µM*
CCOc1c(Cl)cc(C(=O)N(Cc2ccc(N(C)C)cc2)Cc2ccco2)cc1Cl	5%[46.1 µM]	/	/	-32	?	-18%
CCc1ccc(NC(=O)Cn2c(=O)n(CCc3ccccc3)c(=O)c3sc4ccccc4c32)cc1	-26%[46.1 µM]	/	/	?	9%[46.1 µM]	11%
Cc1ccc(C(=O)Nc2ccc(-c3nc4ccccc4s3)cc2C)cc1C	?	/	/	24	34%[46.1 µM]	36%
CCc1cc(C(=O)Cc2cnn(-c3ccccc3)c2)c(O)cc1O	?	3%	-16%	-4	6%	-21%
Cc1[nH]nc(-c2ccc(OCc3cnn(-c4ccccc4)c3)cc2O)c1Oc1ccc(F)cc1	-4%	4%	?	-76*	-2%	-23%
CC(c1ccccc1)N1CCn2c(nc3cc(NC(=O)c4cccs4)ccc32)C1 (stereo not given)	-30%	-14%	10µM*	-73*	-17%	/
COc1cccc(CN(C)CC(=O)Nc2cc3oc4ccccc4c3cc2OC)c1	?	/	16µM*	18	4%	2%
Cc1ccc(S(=O)(=O)N2CCOCC2)cc1NC(=O)CSc1nnc2cc(C)c3ccccc3n12	?	6%	?	-63*	?	?
Cc1ccc(NC2=Nc3ccccc3N3C2=Nc2c(c(C)nn2-c2ccccc2)C3c2ccc(O)c(O)c2)cc1 (stereo not given)	?	-4%	-72%	-64*	?	0%
COc1cc2c(c(OC)c1)C(c1cccc(F)c1F)CC(=O)N2 (stereo not given)	-7%[46.1 µM]	/	/	-34	29%[46.1 µM]	-16%
CCc1ccc(NC(=O)Cn2c(=O)n(CC3CCCO3)c(=O)c3cc(OC)c(OC)cc32)cc1 (stereo not given)	0%[46.1 µM]	/	/	4	-23%[46.1 µM]	-7%
CCCN(CC(=O)Nc1ccccc1OC)C(=O)CSc1ccc(Br)cc1C	/	-4%	10µM*	3	/	-22%
Cc1noc(C)c1-c1ccc2ncnc(Nc3ccc(F)cc3)c2c1	/	/	/	/	/	-2%
CC(C)(C)NC(=O)COC(=O)c1c2c(nc3ccccc13)CCC2	-3%[46.1 µM]	-3%	?	-20	-25%	-21%
COc1ccc(NC(=O)Cn2cc(C#N)c3ccccc32)cc1	?	-1%	1%	-10	-3%	-8%
CC(=O)Nc1ccc(C=C(C(C)=O)C(C)=O)cc1	-12%	-2%	18%	8	-8%	32µM*
Cc1occc1C(=O)N/N=C/C=C/c1ccccc1	?	-1%	-21%	-24	?	20%
O=C(N/N=C/c1cn(-c2ccccc2)nc1-c1cccnc1)c1ccccc1	?	0%	?	-29	-27%[46.1 µM]	-12%
C#CCN(Cc1ccc(OCCC)cc1)S(=O)(=O)c1ccc(Br)cc1F	/	/	/	/	-25%[46.1 µM]	/
Cc1cc(-c2nc3cc(F)ccc3s2)ccc1N	7.1µM*	/	?	69	2.2µM*	-61%
CCn1cc(CN2CCOc3ccc(C(O)C4CCCCC4)cc3C2)c(C)n1 (stereo not given)	/	/	/	/	/	-20%
SMILES	Marburg entry inh	SARS PLpro yeast	HCV inhibitor	HCMV antiviral	Lassa entry inh	FMDV antiviral
Cc1ccc(S(=O)(=O)N2CCOC2CNC(=O)C(=O)NCCc2c[nH]c3ccccc23)cc1 (stereo not given)	/	0%	?	-80*	/	?
COc1ccc2c(c1)c(CC(=O)Nc1ccccc1OC)c(C)n2C(=O)c1ccc(Cl)cc1	?	11%	?	-13	-15%	-18%
Cc1noc(C)c1CN1CCN2C=C(C(=O)NCCCc3ccccc3)OC2=NC1=O	/	/	/	10	/	/
CCCNC(=O)N1CC(=O)N2[C@@H](CO)[C@H](c3ccc(Br)cc3)[C@@H]2C1	/	/	/	-5	/	/
Cc1cccc(NC(=O)c2c(NC(=O)C(F)(F)F)sc3c2CCCCC3)c1	/	/	/	-100*	?	?
COc1ccc(OC)c(NC(=O)c2cc(-c3cc(C)cc(C)c3O)n[nH]2)c1	?	0%	4µM*	-68*	-19%	2%
